Rows were chosen to be rich in hits. Some 19% of all compounds tested hit in one or more screens of this group.
TDP1 cell noCPT – qHTS for Inhibitors of human tyrosyl-DNA phosphodiesterase 1 (TDP1): qHTS in cells in absence of CPT; DT40 Tdp1-/- hTDP1 cells, no CPT, ATP luminescence, 48 h; Potency, µM (titrated, usually from 46.2 µM), for inactives: at the highest dose activity change, negative = growth inhibition, hits mostly inhibitors; 420,000 tested, 15% active; AID 686978, 2013; further: potency means the concentration at half of the fitted maximal effect; on the % scale 0 is the no-effect control and ±100 the full control effect; nearly all actives have a fitted effect of over 55% in size
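DT40 Tdp1-/-;hTDP1 cells, no CPT (DMSO vehicle only), 400 cells/well; compounds pin-transferred; ≥48 hr, 37 °C; CellTiter-Glo 30 min RT dark, luminescence read.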
S-ASM inh – inhibitors of human secretory acid sphingomyelinase. P17405. placental ASM, HMU-PC fluorogenic substrate, 60 min. Potency, µM (series often up to 57.5 µM), without a hit: at the top dose activity change, negative = inhibition, usual class: inhibitors. 340,000 tested, 0.006% active. AID 504937; further: potency means the concentration at half of the fitted maximal effect
Target sequence (P17405 47-631 limits assumed): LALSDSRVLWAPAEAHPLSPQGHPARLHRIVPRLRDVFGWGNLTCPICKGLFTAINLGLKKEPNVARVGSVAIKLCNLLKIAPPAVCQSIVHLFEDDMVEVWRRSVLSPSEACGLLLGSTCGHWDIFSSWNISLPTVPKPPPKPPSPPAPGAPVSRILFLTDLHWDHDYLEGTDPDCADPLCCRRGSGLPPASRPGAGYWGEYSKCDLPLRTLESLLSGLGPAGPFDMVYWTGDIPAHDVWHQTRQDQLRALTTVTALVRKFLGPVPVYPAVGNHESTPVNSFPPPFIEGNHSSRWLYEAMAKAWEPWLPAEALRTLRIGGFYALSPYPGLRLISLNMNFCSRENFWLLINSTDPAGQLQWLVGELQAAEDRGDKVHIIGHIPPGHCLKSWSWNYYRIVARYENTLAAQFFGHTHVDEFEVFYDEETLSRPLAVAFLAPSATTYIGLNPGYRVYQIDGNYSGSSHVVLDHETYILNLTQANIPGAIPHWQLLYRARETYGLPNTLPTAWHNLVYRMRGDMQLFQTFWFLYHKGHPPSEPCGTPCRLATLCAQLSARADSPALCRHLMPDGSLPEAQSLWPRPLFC
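Human placenta-derived ASM enzyme was preincubated with compound for 10 minutes at room temperature, then given fluorogenic substrate HMU-PC0 (9 uM final) for 60 minutes at 37 °C; a pH 10 stop preceded fluorescence reading at Ex 386/Em 447 nm.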
DT40 TDP1 CPT – growth inhibition of DT40 Tdp1-/-;hTDP1 cells with camptothecin (screen for TDP1 inhibitors); 420,000 tested, 12% active; Potency, µM (titrated, usually from 46.2 µM), for the others: top-dose activity change, negative = growth inhibition, hits mostly inhibitors; AID 686979; chicken DT40 Tdp1-/-;hTDP1 cells + 20 nM CPT, ATP luminescence, 48 h; further: potency means the concentration at half of the fitted maximal effect; on the % scale 0 is the no-effect control and ±100 the full control effect; nearly all actives have a fitted effect of over 55% in size
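Cell growth measured by CellTiter-Glo luminescence after a minimum 48 h, 37 C compound exposure with 20 nM CPT in Tdp1-knockout DT40 cells stably expressing hTDP1, seeded 400/well; qHTS titration format.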
IL-1B inflam inh – inflammasome signaling inhibition, IL-1 beta readout | THP-1 LPS/ATP IL-1B secretion, AlphaLISA, 16 h; hits give low values | activity change, % at 57.5 µM | 360,000 tested, 4.7% active | AID 743279; in the data active means activity change below about -50%; inconclusive means mostly about -30% to -49%; further: on the % scale 0 is the no-effect control and ±100 the full control effect
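THP-1 cells pretreated 1 hr with compounds (up to 57.5 uM final), then stimulated with LPS (250 ng/mL final) plus ATP (1.25 mM final); secreted IL-1B measured by AlphaLISA after 16 hr, decreased signal indicating inhibition.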
HepG2 viability – HepG2 cytotoxicity, counter-screen for TGF-b inhibitors; HepG2 CAGA-GFP viability, ATP luminescence, 18 h; Potency, µM (doses to about 46.1 µM), for inactives: at the top dose activity change, negative = cytotoxicity, hits mostly cytotoxic; 410,000 tested, 0.76% active; AID 588856; further: potency means the concentration at half of the fitted maximal effect
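CellTiter-Glo luminescence gave cytotoxicity after 18 hours at 37 degrees C. The cells were HepG2 CAGA-GFP in 1% FBS DMEM, stimulated with 500 pg/mL TGF-beta after compound addition. %Activity was normalised to no-cell wells (complete cell-killing) and DMSO (no toxicity), and curves were fitted and classified.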
TGFb inhibitor – blocks TGF-b signaling. HepG2 CAGA-GFP TGF-b/SMAD3 reporter, GFP fluorescence, 18 h; TGF-beta stimulated, 500 pg/mL final. Potency, µM (titrated, usually from 46.1 µM), inactives show at the top dose activity, negative = inhibition, most hits filed as inhibitors. 410,000 tested, 1.2% active. AID 588855; further: potency means the concentration at half of the fitted maximal effect; on the % scale 0 is the no-effect control and ±100 the full control effect; nearly all actives have a fitted effect of over 65% in size
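Smad-responsive CAGA-GFP expression was quantified in HEPG2 cells exposed to compounds and 500 pg/mL final TGF-beta for 18 h at 37 degrees C; unstimulated wells defined full inhibition.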
* = called active by the depositor; i = inactive; ? = inconclusive; . = not tested or not shown; ! = not active in a repeat. Unless noted, the call rests on the fitted dose curve; in most records, active means well fitted curve in the direction sought with a large enough effect; inconclusive means small, poorly fitted or top-dose-only effect, or another doubt; inactive means no such curve, though single readings can be large; an effect the other way counts as inactive or inconclusive.

SMILES | TDP1 cell noCPT | S-ASM inh | DT40 TDP1 CPT | IL-1B inflam inh | HepG2 viability | TGFb inhibitor
CCOc1ccccc1C(=O)N1CC(=O)Nc2ccc(C)cc2C1c1ccccc1 (stereo not given) | 23µM* | . | ? | . | 9% | 6%
CC(Oc1ccccc1F)C(=O)Nc1ccc(-c2nc3ccccc3s2)cc1 (stereo not given) | -26% | . | -21% | . | -29% | -11%
CCCCNC(=O)[C@]1(C)CCC[C@@]2(C)C3CC[C@@]4(C)C[C@]3(CCC21)CC4=O (stereo not given in full) | ? | 2% | -29% | -1 | -18% | 2%
COc1ccc(S(=O)(=O)N2CCCOC2CNC(=O)C(=O)NCCCN2CCOCC2)cc1C (stereo not given) | -2% | -1% | -7% | i | 1.4µM* | -8%
O=C(N/N=C/C(Br)=C/c1ccccc1)c1cccnc1 | 2.1µM* | 0% | 2.6µM* | -95* | -23% | -30%
CC1CCN(C(=O)C(C)Sc2nc(-c3ccccc3)cc(C(F)(F)F)n2)CC1 (stereo not given) | 29µM* | -7% | 26µM* | -29 | 4% | 16µM*!
O=C(NNC(=O)c1cc(Br)c(Br)s1)c1ccncc1 | -4% | -2% | -3% | -1 | 4% | -2%
O=C(NCCS(=O)(=O)N1CCN(c2ccccc2)CC1)C1CC1 | -8% | 4% | -5% | 12 | -5% | 7%
CCc1ccccc1C1C(=O)c2ccccc2C1=O | -35% | 4% | -3% | -13 | -30% | 5%
CN(Cc1cccnc1)Cc1cn[nH]c1-c1ccc(-c2ccccc2)cc1 | ? | 5% | ? | ? | -6% | -9%
CC(C(=O)NC1C=CS(=O)(=O)C1)N1C(=O)/C(=C\c2ccccc2)SC1=S (stereo not given) | ? | 7% | ? | -62* | -40% | -13%
Cc1ccc(CN2C(=O)[C@H]3Cc4c([nH]c5ccccc45)C(C)(C)N3C2=O)cc1 | . | -9% | . | . | 17% | ?
O=C(CCN1N=C(c2ccccc2)CCC1=O)NCCCN1CCOCC1 | 16% | -5% | 17% | -12 | 9% | -2%
c1coc(CNc2nc[n+]3c4c2ncn4CC3)c1 | -21% | . | -21% | . | . | .
CCC(=O)N1CCC2(CC1)Oc1ccc(Cl)cc1C(=O)C21CC(c2ccc(Cl)cc2)=NO1 (stereo not given) | 13µM* | -8% | ? | ? | -22% | -3%
Cc1cc(=S)nc(-c2ccccn2)[nH]1 | 4.6µM* | 2% | 3.3µM* | 0 | 2% | -26%
Cc1ccc(CNC(=O)CCCc2nnc3n(CC(C)C)c(=O)c4sccc4n23)cc1 | ? | . | ? | . | -13% | -15%
CCOC(=O)c1c(C)n(-c2ccc(C)cc2)c2c(C(C(C)=O)C(=O)O)c(Br)c(O)c(O)c12 (stereo not given) | 23µM* | -7% | 23µM* | -8 | -1% | ?
CCN1CCCC1CN(Cc1cc2ccc(C)cc2[nH]c1=O)C(=S)Nc1cccc(OC)c1 (stereo not given) | 29µM* | 0% | ? | -77* | -33% | -2%
Cc1ccc2c(c1C)NC(=O)C21N2CCCC2C(C(=O)c2ccc3ccccc3c2)C12C(=O)Nc1ccccc12 (stereo not given) | 12µM* | -3% | 23µM* | ? | -39% | 16µM*
COc1ccc(N2CCN(C(=O)c3ccc4c(c3)CCN4S(C)(=O)=O)CC2)cc1 | ? | . | ? | -4 | -26% | ?
CCOC(=O)C1=C(C)NC(=S)N(C(C)=O)C1c1ccc(Cl)cc1 (stereo not given) | -13% | -2% | 16µM* | -15 | -32% | ?
COc1cc2c(cc1OC)C(C)N(C(=O)CCNC(=O)c1ccccc1)CC2 (stereo not given) | 28% | -1% | -1% | -11 | 5% | 1%
O=C(O)CCn1cc(/C=C\C(=O)c2ccc(Cl)cc2)c(-c2cccc(Br)c2)n1 | 18µM* | 2% | ? | -93* | -32% | -13%
CN(C)S(=O)(=O)c1ccc(NC(=O)N2CCN(c3cccc(C(F)(F)F)c3)CC2)cc1 | 2.6µM* | -27% | 3.7µM* | -4 | -45% | -31%

Screening data as filed in PubChem.
